# High-throughput results (PubChem)
# In the library only some 0.23% were active in any assay of this set; here they are far more common.
# Caspase-7 inhib = allosteric or competitive inhibitors of human caspase-7; recombinant caspase-7, Ac-DEVD-AFC fluorescence rate; P55210; 75,000 compounds, 0.02% hits; Potency, µM (highest dose often 57.5 µM), usual class: inhibitors; active = well fitted inhibition curve with a large enough effect in the main read-out, with a control signal flat, not every such curve was filed as active; inconclusive = small, poorly fitted or top-dose-only effect, or a change in a side signal
# Casp1 inh = blocks human caspase-1 allosterically or competitively; P29466; Caspase-1 enzyme, Ac-WEHD-AFC fluorogenic rate; Potency, µM (series often up to 57.5 µM), usual class: inhibitors; 75,000 compounds, 0.03% hits
# Target sequence (P29466 120-297 limits assumed): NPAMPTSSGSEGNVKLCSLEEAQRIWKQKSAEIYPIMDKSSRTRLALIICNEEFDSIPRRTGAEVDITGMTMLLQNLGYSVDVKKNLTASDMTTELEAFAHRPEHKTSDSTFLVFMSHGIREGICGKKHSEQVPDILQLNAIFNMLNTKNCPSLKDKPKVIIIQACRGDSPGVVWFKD
# Target sequence (P29466 317-404 limits assumed): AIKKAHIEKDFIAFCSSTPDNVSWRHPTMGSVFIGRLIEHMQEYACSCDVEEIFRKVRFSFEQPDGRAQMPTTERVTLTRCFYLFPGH
# UbGFP stabilizer = inhibits proteasome, raising ubiquitin-GFP reporter fluorescence; Ubiquitin-GFP reporter cells, proteasome inhibition, GFP fluorescence; response scale: untreated = 0%, 10 µM MG-132 = 100%; 67,000 tested, under 10 active; Potency, µM (top dose mostly 45.9 µM), hits mostly activators; active = well fitted activation curve with a large enough effect, not every such curve was filed as active; inconclusive = small, poorly fitted or top-dose-only effect, or another doubt; inactive = no such curve, though single readings can be large or run the other way
#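 U2OS cells expressing ubiquitin(G76V)-GFP, seeded overnight in 0.5% FBS medium, then treated 4 hr at 37 C across 46 uM to 2.9 nM. GFP-positive cells counted by laser cytometry (488 ex/515 em); %activity scaled between basal and 10 uM MG-132.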
# GFP derepression = derepresses silenced GFP locus in mouse C127i cells | Potency, µM (titrated, usually from 46.1 µM) | 68,000 compounds, 0.09% hits | mouse C127i GFP locus derepression, cytometry, 30 h
#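 Derepression screen: silenced CMV-GFP reporter in murine C127i cells, 30 h compound incubation at 37 C, washed cells imaged by laser-scanning cytometer to enumerate GFP-expressing objects of 20 to 120 um.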
# USP2a inhib = USP2a (human) protease inhibition | Potency, µM (top dose mostly 38.3 µM), hits mostly inhibitors | USP2a enzymatic assay, qHTS inhibition | O75604 | 60,000 compounds, 0.1% hits; note: nearly all actives have a fitted effect of over 60% in size
#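 Inhibition is measured in a cell-free coupled assay with 20 nM USP2 core, 20 nM Ub-PLA2 and 20 uM NBD C6-HPC, 2.5 h incubation. Activity normalized to NEM control.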
# HBB splice mod = alters splicing of the hemoglobin beta chain. 65,000 compounds, 0.06% hits. AID 925. HBB splicing reporter cell assay, activation; EGFP reporter with mutant IVS2-654 intron; response scale: normalised to 500 nM splice-correcting PNA. Potency, µM (titrated, usually from 46.1 µM), usual class: activators
#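 Compounds were applied for 2 days to HeLa EGFP-654 cells, 500/well in Optimem with 2% FCS. The reporter's EGFP is disrupted by mis-splicing of beta-globin intron IVS2-654. Readout: summed well GFP fluorescence from 488 nm laser scanning; reference was 500 nM antisense […] 654 PNA.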
# Numbers stand for hits; . = inactive; ? = inconclusive; / = no result given; [ ] = dose if it differs, or a comment. Unless noted, calls come from the whole dose curve; as a rule, active = well fitted curve in the direction sought with a large enough effect; inconclusive = small, poorly fitted or top-dose-only effect, or another doubt; inactive = no such curve, though single readings can be large; an effect the other way counts as inactive or inconclusive.
SMILES,Caspase-7 inhib,Casp1 inh,UbGFP stabilizer,GFP derepression,USP2a inhib,HBB splice mod
Cn1c(O)c(N=N/C(=N/c2ccccn2)c2ccccn2)c2cc(Br)ccc21,.,.,/,/,/,/
Cc1cc(C)cc(-n2c3nc4ccccc4nc3c3c(=O)n(Cc4ccco4)cnc32)c1,/,/,/,13µM,/,/
O=C(c1ccc(Cc2nc3ccccc3[nH]2)cc1)N1CCCCC1,.,.,/,/,/,/
CC1(C)O[C@H]2O[C@@H]([C@H](O)CON3C(=O)c4ccccc4C3=O)[C@H](O)[C@H]2O1,.[11.5 µM],.[11.5 µM],/,/,/,.[9.22 µM]
CC(=O)[C@@]1(O)Cc2c(O)c3c(c(O)c2[C@H](O[C@H]2C[C@H](N)[C@H](O)[C@H](C)O2)C1)C(=O)c1ccccc1C3=O,.,.,.,13µM,.,13µM
O=C(CC(c1ccco1)S(=O)(=O)c1ccccc1)c1ccc(F)cc1 (centres undefined),/,/,/,3.2µM,/,/
O=C(CN(c1ccc(F)cc1)S(=O)(=O)c1ccccc1)NCc1ccco1,.,.,.,.,.,/
COc1cccc2c1C(=O)c1c(O)c3c(c(O)c1C2=O)C[C@](O)(C(C)=O)C[C@H]3O[C@@H]1C[C@H](N)[C@H](O)[C@H](C)O1,.,.,.,.,.,.
CCOc1ccc(-n2c3nc4ccccc4nc3c3c(=O)n(Cc4ccco4)cnc32)cc1,/,/,/,.,/,/
C[C@@]12CC(=O)[C@@H]3[C@@H](CCC4=CC(=O)CC[C@]43C)[C@@H]1CC=C2CC(=O)O,.[11.5 µM],.[11.5 µM],.[9.17 µM],.[9.22 µM],/,.[9.22 µM]
O=c1oc2c3c4c(cc2cc1-c1nc2ccccc2[nH]1)CCCN4CCC3,?,/,.,.,.,0.79µM
O=C(CSc1nc2nc(-c3cccs3)cc(C(F)(F)F)c2c(=O)[nH]1)NCc1ccco1,?,?,.,.,2µM,.
C=CCN1CCc2c(cc(O)c(O)c2Cl)[C@H](c2ccccc2)C1,.,.,.,.,.,.
